Test results: PubChem BioAssay (NCI)
“And” between values parts separate entries of the source, which are not always exact repeats. Identical values can stand only once. Compounds without any hit were thinned out: in the full panel of roughly 83,000, 20% have a hit.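 Values shown are percent growth following 48 h exposure of cells in 96-well plates to a single concentration of compound; below 10 was considered active.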 The source made the active and inactive calls.

Legend:
Assay in all cases: NCI-60 one-dose screen, 48 h (100 = growth as untreated, 0 = no growth, -100 = all killed)
Settings in all cases: 10 µM unless noted
[1] = system: DU-145 prostate
[2] = system: K-562 leukemia
[3] = system: MALME-3M melanoma
[4] = system: MDA-MB-231 breast
[5] = system: RXF 393 renal
[6] = system: SF-268 CNS
[7] = system: SF-295 CNS
[8] = system: SF-539 CNS
[9] = system: UACC-257 melanoma
[10] = system: M14 melanoma

Compound | growth [1] | growth [2] | growth [3] | growth [4] | growth [5] | growth [6] | growth [7] | growth [8] | growth [9] | growth [10]
C=C1C(=O)O[C@H]2[C@H]1CC/C(COC(=O)NCCCCNC(=O)OC/C1=C/CC[C@@]3(C)O[C@H]3[C@H]3OC(=O)C(=C)[C@@H]3CC1)=C\CC[C@@]1(C)O[C@@H]21 | 45.8% (inactive) | 4.14% (active) | -39.3% (active) | 24% (inactive) | -30.2% (active) | 48.7% (inactive) | 99% (inactive) | -23.6% (active) | 2.94% (active) | 11.5% (inactive)
COc1ccc(-c2ccc(-c3ccc(C(=N)N)cn3)o2)cc1Cl | 46.5% (inactive) | -40.3% (active) | 5.7% (active) | 4.25% (active) | 56.6% (inactive) | 46.5% (inactive) | 73.6% (inactive) | 33% (inactive) | 77.1% (inactive) | 31.8% (inactive)
CC(=O)c1c(C)nc(SCC(=O)Nc2ccc(Cl)cc2)n1-c1ccc(Cl)cc1 | 106% (inactive) | 83% (inactive) | 90.8% (inactive) | 82% (inactive) | 67.3% (inactive) | 92.5% (inactive) | 91.3% (inactive) | 95.8% (inactive) | 94.5% (inactive) | 98.4% (inactive)
CCCCCCCCn1ccc2cc(NC(=O)CN3CCN(c4nc(C)cc(N5CCCCC5)n4)CC3)ccc21 | 95.2% (inactive) | 56% (inactive) | 112% (inactive) | 85.7% (inactive) | 86.9% (inactive) | 93.3% (inactive) | 103% (inactive) | 105% (inactive) | 115% (inactive) | 90.6% (inactive)
Nc1ccc(/C=N/Nc2ccnc3c(N)cccc23)c2cccnc12 | -49.1% (active) | -55.7% (active) | 104% (inactive) | -66.6% (active) | -72.5% (active) | -61.8% (active) | -75.6% (active) | -94.9% (active) | 88.1% (inactive) | -78.6% (active)
Cn1cc(-c2nc3c(F)cc4[nH]ncc4c3c3c2CCCC3)c(C(F)F)n1 | 78.7% (inactive) | 26% (inactive) | 77.1% (inactive) | 60.2% (inactive) | 55% (inactive) | 61.7% (inactive) | 64.7% (inactive) | 62.3% (inactive) | 90.5% (inactive) | 53.4% (inactive)
O=C1OCC2=C1C(c1cccc(C(F)(F)F)c1)c1cc3c(cc1N2CCO)CCC3 (stereo not given) | -6.77% (active) | 7.05% (active) | 43.9% (inactive) | 28.4% (inactive) | 49.7% (inactive) | 17.3% (inactive) | 1.03% (active) | -15.6% (active) | 67.8% (inactive) | 0.275% (active)
CCOC(=O)c1nnn(Cc2cc(=O)oc3c2ccc2ccccc23)c1C | 103% (inactive) | 104% (inactive) | 98.5% (inactive) | 98.7% (inactive) | 112% (inactive) | 105% (inactive) | 98.8% (inactive) | 98.8% (inactive) | 94% (inactive) | 98.1% (inactive)
CCCCCCCCCCCCCCCC[N+](C)(C)CCN(Cc1ccc(OC)cc1)c1ncccn1 | -100% (active) and 69.4% (inactive) | 35.5% (inactive) | -70.3% (active) and 43.8% (inactive) | -82.5% (active) and 47.1% (inactive) | -58.4% (active) and -49.8% (active) | -92.9% (active) and 38% (inactive) | -90.6% (active) | -91.3% (active) and 71.2% (inactive) | 25.2% (inactive) and 28.7% (inactive) | -62.6% (active) and -17.7% (active)
COc1ccc2nc3cc(Cl)ccc3c(NCCCNCCC(C)O)c2c1 (stereo not given) | -16.2% (active) | -18.1% (active) | -76.1% (active) | -47.5% (active) | -67.6% (active) | -25.9% (active) | -11.9% (active) | -56.9% (active) | -83.9% (active) | -82% (active)
Cc1nonc1-c1ccc2c(c1)OCO2 | 94.4% (inactive) and 109% (inactive) | 101% (inactive) | 116% (inactive) and 142% (inactive) | 96.8% (inactive) and 110% (inactive) | 96.8% (inactive) and 99.4% (inactive) | 89.9% (inactive) and 95% (inactive) | 91.4% (inactive) and 101% (inactive) | 111% (inactive) and 95.7% (inactive) | 104% (inactive) and 111% (inactive) | 110% (inactive) and 108% (inactive)
CCn1cc(C(=O)NN=C2CCCC2)c(=O)c2ccc(C)nc21 | 109% (inactive) | 93.1% (inactive) | 91.8% (inactive) | 93.3% (inactive) | 103% (inactive) | 93.4% (inactive) | 92.8% (inactive) | 96.2% (inactive) | 90.1% (inactive) | 102% (inactive)
CCOC(=O)c1ccc(Nc2ncnc3c2cnn3-c2cccc(F)c2)cc1 | 106% (inactive) | 96.7% (inactive) | 103% (inactive) | 93.3% (inactive) | 105% (inactive) | 94.2% (inactive) | 100% (inactive) | 98.5% (inactive) | 99.6% (inactive) | 99.1% (inactive)
CCCCCCCCCCCCCCCCCCn1cc(COc2ccc(C=O)cc2)nn1 | 92.4% (inactive) | 85.9% (inactive) | 106% (inactive) | 110% (inactive) | 113% (inactive) | 93.7% (inactive) | 98.7% (inactive) | 98.5% (inactive) | 109% (inactive) | 92.8% (inactive)
O=C(CCN1CCOCC1)Nc1cccc(-n2cc(-c3ccncc3)c(-c3ccc(Cl)c(O)c3)n2)c1 | 13% (inactive) | 20.2% (inactive) | 66.3% (inactive) | 55.4% (inactive) | 22.2% (inactive) | 37% (inactive) | 6.52% (active) | -19.7% (active) | 66.2% (inactive) | 5.06% (active)
O=C(Nc1ccccc1C(=O)N/N=C(\c1ccccc1)c1ccccn1)c1ccccc1 | 14.1% (inactive) | 12.5% (inactive) | 35.1% (inactive) | 22.5% (inactive) | 21.4% (inactive) | 15.5% (inactive) | 17.9% (inactive) | 8.36% (active) | -10.4% (active) | -12.9% (active)
CCCCC1=C(Br)C(=O)c2nc(C)ccc2C1=O | 101% (inactive) | 34% (inactive) | 83.6% (inactive) | 80.9% (inactive) | 90.4% (inactive) | 92.8% (inactive) | 103% (inactive) | 92.6% (inactive) | 94% (inactive) | 96% (inactive)
O=C(CC1(O)C(=O)Nc2ccc(Br)cc21)c1ccc(Cl)cc1 (stereo not given) | 107% (inactive) | 98.2% (inactive) | 103% (inactive) | 98.8% (inactive) | 96.4% (inactive) | 97.5% (inactive) | 106% (inactive) | 108% (inactive) | 88.1% (inactive) | 99.3% (inactive)
CN1CCCc2cc(/C=C3\SC(=S)N(C(Cc4ccc(O)cc4)C(=O)O)C3=O)ccc21 (stereo not given) | 104% (inactive) | 91.3% (inactive) | 88.9% (inactive) | 96.1% (inactive) | 99.4% (inactive) | 97.2% (inactive) | 98.2% (inactive) | 102% (inactive) | 99.6% (inactive) | 101% (inactive)
Nc1nc(Cl)nc2c1ncn2C1OC(CO)C(O)C1O (stereo not given) | 64.8% (inactive) and 44.9% (inactive) | 67% (inactive) | 74.7% (inactive) and 76.4% (inactive) | 71.1% (inactive) and 90.7% (inactive) | 123% (inactive) and 118% (inactive) | 57.6% (inactive) and 63.4% (inactive) | 102% (inactive) and 103% (inactive) | 91.7% (inactive) and 111% (inactive) | 99.1% (inactive) and 85.9% (inactive) | -14% (active) and 4.59% (active)
Cc1ccc(-c2nc3nc(-c4ccc(Br)cc4)nc(N4CCCNCC4)c3o2)cc1 | 14.2% (inactive) | -48.4% (active) | 88.3% (inactive) | -57% (active) | 87.1% (inactive) | 98.6% (inactive) | 69.2% (inactive) | 3.79% (active) | 103% (inactive) | -54.2% (active)
CN1CCN(CCNC(=O)c2cccc(CN3c4cccc5c4C(=Cc4cccnc43)N(C)C5=O)c2)CC1 | 68.1% (inactive) | 30% (inactive) | 49.3% (inactive) | 31.7% (inactive) | 26.6% (inactive) | 59.3% (inactive) | 42.5% (inactive) | 33.5% (inactive) | 50% (inactive) | 45.4% (inactive)
N=c1ccccn1CCO | 125% (inactive) | 108% (inactive) | 111% (inactive) | 95% (inactive) | 114% (inactive) | 110% (inactive) | 124% (inactive) | 107% (inactive) | 105% (inactive) | 102% (inactive)
COc1cc(OC)cc(-c2ccc(-c3ccc(C(=N)N)cn3)s2)c1 | 66.3% (inactive) | 0.742% (active) | 99.5% (inactive) | 81.1% (inactive) | 98.6% (inactive) | 93.9% (inactive) | 88.7% (inactive) | 83.3% (inactive) | 97.8% (inactive) | 95.7% (inactive)
